Laboratory results from the supplement of paper PMC10503962.

The compounds below were run on Trichuris muris adult worms (assay: mean motility score (Paragon pixel variance) of adult worms (arbitrary units); higher = more motile worms, i.e. less anthelmintic effect; extreme values may be limits of the assay). Conditions: 100 µM; 24 h.
Procedure: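 Primary ex vivo screen of 409 approved drugs against adult Trichuris muris worms: one worm per well in RPMI-1640 with penicillin/streptomycin, 100 µM drug in 1% DMSO, 37 °C, 5% CO2 for 24 h. Motility was recorded with INVAPP (200-frame movies) and scored with the Paragon pixel-variance algorithm. Values are means of triplicate wells run on three occasions; levamisole was the positive control and DMSO the negative control.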

| Structure (SMILES) | mean motility score |
| --- | --- |
| CC1=CC(=O)c2ccccc2C1=O [menadione] | 361 |
| C(=C\c1ccccc1)/CN1CCN(C(c2ccccc2)c2ccccc2)CC1 [cinnarizine] | 1640 |
| NCCCC[C@H](N[C@@H](CCc1ccccc1)C(=O)O)C(=O)N1CCC[C@H]1C(=O)O [lisinopril] | 1970 |
| O=C1c2ccccc2C(=O)C1c1ccccc1 [phenindione] | 4420 |
| O=C(NCCO[N+](=O)[O-])c1cccnc1 [nicorandil] | 2790 |
| CC(=O)O [acetic acid] | 2710 |
| C=CC(=O)N1CCC[C@@H](n2nc(-c3ccc(Oc4ccccc4)cc3)c3c(N)ncnc32)C1 [ibrutinib] | 433 |
| COc1c2ccoc2cc2oc(=O)ccc12 [bergapten] | 3090 |
| C[C@H]1O[C@@H](O[C@H]2[C@@H](O)C[C@H](O[C@H]3[C@@H](O)C[C@H](O[C@H]4CC[C@@]5(C)[C@H](CC[C@@H]6[C@@H]5CC[C@]5(C)[C@@H](C7=CC(=O)OC7)CC[C@]65O)C4)O[C@@H]3C)O[C@@H]2C)C[C@H](O)[C@@H]1O [digitoxin] | 3060 |
| CC/C=C\C/C=C\C/C=C\C/C=C\C/C=C\C/C=C\CCC(=O)O [doconexent] | 4100 |
| COCCCC/C(=N\OCCN)c1ccc(C(F)(F)F)cc1 [fluvoxamine] | 2670 |
| CCn1cc(C(=O)O)c(=O)c2cc(F)c(N3CCNC(C)C3)c(F)c21 (stereo not given) [lomefloxacin] | 3840 |
| COc1ccccc1N1CCN(CC(O)COc2cccc3ccccc23)CC1 (stereo not given) [naftopidil] | 3040 |
| COc1cc2nccc(Oc3ccc(NC(=O)NC4CC4)c(Cl)c3)c2cc1C(N)=O [lenvatinib] | 2500 |
| Cc1oncc1C(=O)Nc1ccc(C(F)(F)F)cc1 [leflunomide] | 2250 |
| CCOc1cc(CC(=O)N[C@@H](CC(C)C)c2ccccc2N2CCCCC2)ccc1C(=O)O [repaglinide] | 268 |
| CNCCCN1c2ccccc2CCc2ccccc21 [desipramine] | 1090 |
| O=C1C(O)=C([C@H]2CC[C@H](c3ccc(Cl)cc3)CC2)C(=O)c2ccccc21 [atovaquone] | 1650 |
| Cc1c(C(=O)NN2CCCCC2)nn(-c2ccc(Cl)cc2Cl)c1-c1ccc(Cl)cc1 [rimonabant] | 2060 |
| NS(=O)(=O)c1cc2c(cc1C(F)(F)F)NCNS2(=O)=O [hydroflumethiazide] | 1060 |

| Structure (SMILES) | mean motility score |
| --- | --- |
| Cc1ccc(S(=O)(=O)NC(=O)NN2CCCCCC2)cc1 [tolazamide] | 4090 |
| CC[N+](C)(C)c1cccc(O)c1.[Cl-] [edrophonium chloride] | 2890 |
| COc1c(C)c2c(c(O)c1C/C=C(\C)CCC(=O)O)C(=O)OC2 [mycophenolic acid] | 2100 |
| CCOC(=O)C1=C(C)NC(C)=C(C(=O)OC)C1c1cccc([N+](=O)[O-])c1 (stereo not given) [nitrendipine] | 0 |
| CC/C(=C(\c1ccccc1)c1ccc(OCCN(C)C)cc1)c1ccccc1 [tamoxifen] | 165 |
| CC(N/C(=N/C#N)Nc1ccncc1)C(C)(C)C.O (stereo not given) [pinacidil monohydrate] | 2490 |
| c1ccc2c(CC3=NCCN3)cccc2c1 [naphazoline] | 4300 |
| CCCCOc1ccc(OCCCN2CCOCC2)cc1.Cl [pramoxine hydrochloride] | 1260 |
| CN(C)c1nc(N(C)C)nc(N(C)C)n1 [altretamine] | 3430 |
| C#CCN(C)Cc1ccccc1 [pargyline] | 2290 |
| Oc1ncc(F)c(O)n1 [fluorouracil] | 3090 |
| CC1(C)S[C@@H]2[C@H](NC(=O)COc3ccccc3)C(=O)N2[C@H]1C(=O)O [penicillin V] | 1470 |
| C#Cc1cccc(Nc2ncnc3cc(OCCOC)c(OCCOC)cc23)c1 [erlotinib] | 1720 |
| Nc1nnc(-c2cccc(Cl)c2Cl)c(N)n1 [lamotrigine] | 2280 |
| CCOc1ccccc1OCCN[C@H](C)Cc1ccc(OC)c(S(N)(=O)=O)c1.Cl [tamsulosin hydrochloride] | 2890 |
| CCOc1ccc2ccccc2c1C(=O)N[C@@H]1C(=O)N2[C@@H]1SC(C)(C)[C@@H]2C(=O)[O-].O.[Na+] [nafcillin sodium monohydrate] | 3570 |
| NC(CO)(CO)CO [tromethamine] | 2770 |
| O=C(O)/C=C/C(=O)O.OCCOCCN1CCN(C2=Nc3ccccc3Sc3ccccc32)CC1.OCCOCCN1CCN(C2=Nc3ccccc3Sc3ccccc32)CC1 [quetiapine fumarate] | 3120 |
| Br.CCCCCCCCCCCCCCCC[N+](C)(C)CCN(Cc1ccc(OC)cc1)c1ncccn1 [thonzonium bromide] | 0 |
| N=C(N)NCCN1CCCCCCC1.N=C(N)NCCN1CCCCCCC1.O=S(=O)(O)O [guanethidine sulfate] | 2380 |
